This excerpt belongs to a sample that is enriched for hits.
NS1 inh = influenza NS1 inhibition; Potency, µM (top dose mostly 46.1 µM); 270,000 compounds, 0.4% hits; calls by dose curve; further: actives are rising curves; nearly all actives have a fitted effect of over 50% in size
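In this qHTS, NS1 from influenza A is expressed in budding yeast, where it slows growth. Cells are switched from glucose to 2% galactose medium (pH 6.0, -URA), treated with compound, and growth recovery is read at OD600.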
Shiga inhibitor = blocks Shiga toxin action in Vero cells; Vero cells, Shiga toxin protein synthesis inhibition reporter; inhibition, % at 38.7 µM; 290,000 compounds, 9.2% hits; AID 2315; in the data active means inhibition mostly above about 28%, no sharp cut-off; inactive means mostly below about 43%
TbPYK inhibitor = inhibitors of Trypanosoma brucei pyruvate kinase | Q57TT1 | AID 624173 | Potency, µM (titrated, usually from 76.8 µM), usual class: inhibitors | TbPYK enzyme, Kinase-Glo Plus ATP luminescence, 45 min | 410,000 compounds, 0.12% hits; further: nearly all actives have a fitted effect of over 50% in size
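TbPYK + substrate in 50 mM TEA pH 7.2, 100 mM KCl, 10 mM MgCl2, 0.05% BSA, 0.01% Tween-20; cpd pinned; ADP 130 uM final; 45 min RT; Kinase-Glo Plus 10 min; luminescence endpoint.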
CHX counter = counter-screen for Shiga toxin inhibitors: cycloheximide protein synthesis inhibition; cell reporter, cycloheximide protein synthesis inhibition counterscreen; max response, %; 300,000 compounds, 12% hits; AID 2314; in the data active means max response mostly above about 13%, no sharp cut-off; inactive means mostly below about 14%; further: read at 38.3 µM for the half of the compounds with a filed dose
LmPK inhibitor = LmPK (Leishmania mexicana) enzyme inhibition. Q27686. purified LmPK, Kinase-Glo ATP luminescence, 1 h. Potency, µM (doses to about 57.5 µM), most hits filed as inhibitors. 290,000 compounds, 0.37% hits
Target sequence (Q27686 whole entry, looked up): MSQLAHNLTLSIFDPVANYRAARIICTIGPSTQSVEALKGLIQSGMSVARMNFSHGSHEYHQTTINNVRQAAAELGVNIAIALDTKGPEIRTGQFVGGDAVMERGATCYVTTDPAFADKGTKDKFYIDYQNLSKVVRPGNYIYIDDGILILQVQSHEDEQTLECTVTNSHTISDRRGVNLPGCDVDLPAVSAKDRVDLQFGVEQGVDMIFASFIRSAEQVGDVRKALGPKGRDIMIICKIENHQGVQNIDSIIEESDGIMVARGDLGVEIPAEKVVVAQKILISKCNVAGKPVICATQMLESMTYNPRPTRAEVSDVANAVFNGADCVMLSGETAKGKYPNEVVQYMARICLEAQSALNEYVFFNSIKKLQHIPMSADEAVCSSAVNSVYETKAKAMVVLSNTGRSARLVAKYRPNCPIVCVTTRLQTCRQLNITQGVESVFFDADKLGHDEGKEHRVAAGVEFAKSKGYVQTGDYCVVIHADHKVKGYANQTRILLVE
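Purified LmPK (0.1 nM) with 0.5 mM PEP and 0.1 mM ADP in imidazole buffer pH 7.2 with MgCl2/KCl, 1 h at room temperature. ATP formed was read by luciferase luminescence and normalized to no-enzyme and uninhibited controls.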
SARS PLpro yeast = blocks SARS-CoV papain-like protease in a yeast assay; S. cerevisiae expressing SARS-CoV PLpro, growth rescue; Potency, µM (highest dose often 32.9 µM), usual class: activators; 330,000 compounds, 0.19% hits; AID 485353; calls by dose curve; further: nearly all actives have a fitted effect of over 55% in size
Of the large screens only hits and unclear results are named; the others gave an inactive call. Unless noted, the call rests on the fitted dose curve; in most records, active means well fitted curve in the direction sought with a large enough effect; inconclusive means small, poorly fitted or top-dose-only effect, or another doubt; inactive means no such curve, though single readings can be large; an effect the other way counts as inactive or inconclusive.

CCOC(=O)C1CCN(C(c2ccc(C)cc2)c2sc3nc(-c4ccco4)nn3c2O)CC1 (configuration not stated)	none (no result: NS1 inh, Shiga inhibitor, CHX counter, LmPK inhibitor, SARS PLpro yeast)
CCN(CC)C(=O)CNC(=O)c1nn(-c2ccc(OC)c(Cl)c2)c(=O)c2ccccc12	none
Cc1ccc(NC(=O)c2ccc(Nc3ccccc3F)nc2)cc1	CHX counter 40
O=Nc1c(-c2c(O)[nH]c3cc(Br)ccc23)[nH]c2ccccc12	Shiga inhibitor 30, CHX counter 30
Cc1ccccc1C(=O)N1CCN(c2ccc(NC(=O)c3ccco3)cc2)CC1	none
COc1ccc(Cl)cc1NC(=O)C/C(C)=N/NC(=O)Cc1ccccc1	Shiga inhibitor 44
COc1cc(/C=C/C(=O)OCC(=O)Nc2ccc(S(N)(=O)=O)cc2)ccc1O	CHX counter 28
COc1ccccc1CN1CC(C(=O)N2CCCCO2)CCC1=O (configuration not stated)	Shiga inhibitor 71, CHX counter 31
CN(C)c1ccc(/C=C2\C(=O)Nc3ccccc32)cc1	Shiga inhibitor 78, CHX counter 76 (no result: TbPYK inhibitor, LmPK inhibitor, SARS PLpro yeast)
COC(=O)c1ccc(C(=S)N2CCCCC2)cc1	none
Cc1[nH]nc2c1C(c1ccc(-c3ccc(Cl)cc3)o1)C(C#N)=C(N)O2 (configuration not stated)	none
O=C1NC[C@H](CCCCN2CCN(CCC3CCCCC3)C(=O)C2=O)N(CCc2ccccc2)C1=O	none (no result: NS1 inh, Shiga inhibitor, CHX counter, LmPK inhibitor, SARS PLpro yeast)
Oc1cccc2ccc(/C=C/c3c(F)cccc3Cl)nc12	Shiga inhibitor 157.7, CHX counter 52.9, LmPK inhibitor inconclusive
COc1cccc(-c2ccc(SCC(=O)c3ccccc3)nn2)c1	Shiga inhibitor 48 (no result: NS1 inh)
COc1cc(Br)c(/C=C(\C#N)c2nc3ccccc3[nH]2)cc1OC	none (no result: NS1 inh, Shiga inhibitor, CHX counter, LmPK inhibitor, SARS PLpro yeast)
CCN(CC)CCN(C(=O)c1ccc(C(=O)c2ccccc2)cc1)c1nc2cc3c(cc2s1)OCO3	none
CC12CCC(C(N)C1=O)C2(C)C (configuration not stated)	none (no result: NS1 inh, Shiga inhibitor, CHX counter, LmPK inhibitor, SARS PLpro yeast)
Cn1c(-c2sccc2OCc2ccc(Cl)cc2Cl)n[nH]c1=S	TbPYK inhibitor 3.55µM, LmPK inhibitor inconclusive (no result: NS1 inh)
CCc1cccc(C)c1Nc1c(-c2cccs2)nc2ncccn12	none (no result: NS1 inh, Shiga inhibitor, CHX counter, LmPK inhibitor, SARS PLpro yeast)
COc1ccc(C(=O)c2nc3c(n2O)CCCC3)cc1OC	none
Cc1nc(NC(=O)c2ccco2)sc1C(=O)O	TbPYK inhibitor 25.1µM, LmPK inhibitor 25.1µM
O=C(Nc1ccc(N2CCOCC2)cc1)c1ccc([N+](=O)[O-])o1	Shiga inhibitor 59, CHX counter 37, LmPK inhibitor inconclusive
CCCCCCCCCCCCCCCCCCOC[C@H](COP(=O)([O-])OCC[N+](C)(C)C)OC	none (no result: Shiga inhibitor, CHX counter, LmPK inhibitor, SARS PLpro yeast)
COc1cc(NC(=O)c2ccccc2)c(OC)cc1NC(=O)Cc1ccc(F)cc1	none
Cc1ccc(-c2csc(=Nc3ccccc3)n2CCCO)cc1	none (no result: NS1 inh, Shiga inhibitor, CHX counter, LmPK inhibitor, SARS PLpro yeast)
O=C(C1CC1)N1CCc2cc(S(=O)(=O)NCc3ccccc3)ccc21	CHX counter 14
Cc1ccc(C(=O)Nc2ccc(Cl)cn2)cc1	Shiga inhibitor 55, CHX counter 34
Cc1ccc(OCc2ccc(-c3ccccc3)cc2)c([N+](=O)[O-])n1	CHX counter 25
CCOc1[nH]n(-c2ccccc2)c(=O)c1C=Nc1ccc(OC)cc1	none (no result: NS1 inh)
CNS(=O)(=O)c1cn(CC(=O)N2CCN(c3ccc(C(C)=O)cc3)CC2)cc1S(=O)(=O)NC	none (no result: NS1 inh, Shiga inhibitor, CHX counter, LmPK inhibitor, SARS PLpro yeast)
CC(=O)Nc1ccc(Nc2nc(C)nc3c2oc2ccccc23)cc1	none
CCn1c(SCC(=O)Nc2ccc3c(c2)oc2ccccc23)nnc1-c1ccc(N)cc1	CHX counter 35
COC(=O)C(=Nc1ccccc1)/C(C(=O)C(=O)N(C)c1ccccc1)=C(\O)c1ccccc1	Shiga inhibitor 119.5, CHX counter 44.2
COc1ccc2c(CN(C)Cc3ccccc3)cc(=O)oc2c1	none (no result: NS1 inh, Shiga inhibitor, CHX counter, LmPK inhibitor, SARS PLpro yeast)
COc1ccc(-c2cc(=O)c3c(O)cc(O)cc3o2)cc1	none (no result: NS1 inh, Shiga inhibitor, CHX counter, LmPK inhibitor, SARS PLpro yeast)
COCCCNC(=S)N(CCO)Cc1cc2cc3c(cc2[nH]c1=O)OCO3	none
CN(C(=O)c1ccco1)c1nc(-c2ccc(Cl)cc2)cs1	CHX counter 25
CCCCC(=O)Nc1ncc([N+](=O)[O-])s1	Shiga inhibitor 54, CHX counter 17
CCOC(=O)c1c(Nc2ccc(C)cc2)nnc(-c2ccccc2)c1-c1ccccc1	none (no result: NS1 inh, Shiga inhibitor, CHX counter, LmPK inhibitor, SARS PLpro yeast)
CC(C)c1ccc(C(=O)NCc2ccc(Cl)cc2)cc1	Shiga inhibitor 141, CHX counter 74
O=C(CCCc1ccccc1)NCc1ccccc1Cl	CHX counter 18.0 (no result: Shiga inhibitor)
Cc1ccc(NC(=O)CCSc2ccccc2)c(C)c1	Shiga inhibitor 54.6, CHX counter 24.4 (no result: TbPYK inhibitor)
Cn1ccc(C(=O)N/N=C/c2cccnc2)n1	Shiga inhibitor 45, CHX counter 18
Cc1ccc(-c2nc3ncccc3o2)cc1NC(=O)c1cc2ccccc2o1	none
Nc1ccc(N(CCO)CCO)cc1	none
C/C(=N\NC(=O)C(N)=O)c1ccc(OC(F)F)cc1	none
Cn1nnc2cc(C(=O)Nc3ccccc3)ccc21	CHX counter 16
Cc1cccn2cc(CCNC(=O)c3cccs3)nc12	CHX counter 18.5
COc1ccc2oc(C(=O)C3CC3)c(N)c2c1	Shiga inhibitor 131, CHX counter 43
O=C(CN1C(=O)S/C(=C\c2ccc(O)cc2)C1=O)c1ccccc1	Shiga inhibitor 20, CHX counter 36
COc1ccc(S(=O)(=O)N2CCCCC2c2cc(C(=O)Nc3ccccc3)no2)cc1 (configuration not stated)	none (no result: NS1 inh, Shiga inhibitor, CHX counter, LmPK inhibitor, SARS PLpro yeast)
O=C(CN1CCCCCC1)N/N=C/c1cccs1	none
c1cc(C2CCN(Cc3nc(-c4ccc5c(c4)OCO5)no3)CC2)ccn1	none
Cc1cnc(CNC(=O)c2ccc3oc(Cc4ccc(Cl)cc4)nc3c2)cn1	none
O=C(C1CCN(c2nnc(-n3cccc3)s2)CC1)N1CCCCC1	CHX counter 20
O=C(COc1ccccc1[N+](=O)[O-])Nc1ccc2c(c1)OCO2	Shiga inhibitor 66, CHX counter 31
Cc1ccccc1CSc1nnc(-c2ccncc2)o1	CHX counter 13
O=[N+]([O-])c1cc(-c2cnc3ccccc3n2)ccc1Oc1ccc(Br)cc1	NS1 inh inconclusive, Shiga inhibitor 111, CHX counter 29
O=C1c2ccccc2C(=O)N1/N=C/c1ccc(O)c(O)c1	Shiga inhibitor 47.3
CCC1CCCCC1	none (no result: NS1 inh, TbPYK inhibitor, LmPK inhibitor, SARS PLpro yeast)
C/C(=N/N1CCN(Cc2ccccc2)CC1)c1ccc(Br)cc1	none
CC(C)/C=C1\CC/C(=C\c2cccnc2)C1=O	Shiga inhibitor 124.2, CHX counter 78.3 (no result: NS1 inh)

Compound activity: PubChem BioAssay, National Center for Advancing Translational Sciences (NCATS)
